A selection: hits, their analogues and other compounds. The true share with any hit is near 5%.
PREPL inh – PREPL enzyme inhibitors, primary screen, biochemical, fluorescence polarization. AID 2751, 2010. recombinant PREPL, fluorescence polarization activity-based probe. inhibition, % at 5.96 µM. hit rate 0.68% among 320,000. Prolyl endopeptidase-like (Homo sapiens), Q4J6C6; in the data active = inhibition above about 43%
CHT PAM – CHT positive allosteric modulators, primary screen, cell-based, membrane potential dye, choline EC20 | hit rate 0.49% among 310,000 | High affinity choline transporter 1 (Homo sapiens), Q9GZV3 | B-score at 10 µM | CHT-expressing cells; active compounds read high; LV-AA mutant CHT in HEK293 cells;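 active = initial fluorescence not abnormally high and integrated response B-score, plate-corrected, over 3 SD above library mean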
AI-2 QS mod – Vibrio harveyi AI-2 quorum sensing modulators, primary screen, JMH597 strain, luminescence/OD600 ratio; Vibrio harveyi JMH597 AI-2 luminescence/OD600 ratio, 9 h; active compounds read low; strain lacks LuxN and CqsS sensors; 0 = neutral-control median; activity change, % at 7.5 µM; hit rate 0.4% among 300,000; AID 2094, 2009; in the data active = activity change below about -75%, passing the limit was not always enough;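 note: luminescence divided by OD600 gain over 9 h not by final OD600 alone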
CHT block – inhibitors of human choline transporter CHT; High affinity choline transporter 1 (Homo sapiens), Q9GZV3; CHT-expressing cells, membrane potential dye, choline response; active compounds read low; B-score at 10 µM; hit rate 0.86% among 310,000; AID 488975, 2010;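 active = B-score over 3 SD under the library average, and starting fluorescence ratio not unusually high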;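 note: choline stimulus applied at its EC90 after an EC20 pre-addition; B-score computed on integrated fluorescence ratio after choline addition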
ALR inh – inhibitors of human ALR sulfhydryl oxidase, primary screen, biochemical, H2O2 detection, HRP-luminol luminescence, single point. FAD-linked sulfhydryl oxidase ALR (Homo sapiens), P55789. purified ALR, DTT oxidation. inhibition, % (no concentration beside the values). hit rate 3.8% among 290,000. AID 485317, 2010;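 active = mean replicate inhibition above about 79%, with every replicate also reaching it, limit read from the data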
Large screens that a line does not name were inactive.

COCCOC(=O)c1[nH]c2c(c1C)C(=O)CC(c1ccc(N(C)C)cc1)C2 (stereo not given)	none
CC(C)(C)c1ccc(-c2nnc(N)o2)cc1	none
Cc1onc(-c2ccccc2Cl)c1C(=O)NC1CCS(=O)(=O)C1 (stereo not given)	ALR inh 96
COC(=O)c1ccc(OC(=O)CCN2C(=O)C3CCCCC3C2=O)cc1 (stereo not given)	PREPL inh 44
CN(c1ccc(C(=O)NCc2ccncc2)cc1)S(=O)(=O)c1ccc(Cl)cc1	none
COC(=O)c1ccc(CSc2nc(C(F)(F)F)c3c(c2C#N)CCC3)o1	ALR inh 98
CC(C)c1ccc(/C=C2\C(=N)N3N=C(CC(=O)N4CCCCC4)SC3=NC2=O)cc1	ALR inh 95.9
COc1ccc(-c2nc(CS(=O)CC(=O)NCCCN3CCOCC3)c(C)o2)cc1OC (stereo not given)	ALR inh 99
COc1cc(-c2nc(CN3CCCCC3CCNC(C)=O)c(C)o2)ccc1F (stereo not given)	none
COC(=O)c1ccccc1NC(=S)NC(=O)c1ccccc1C	ALR inh 97.4
COCCNC(=O)COc1ccc(Nc2ccccc2)cc1	ALR inh 99
CN1C(=O)C(CC(=O)O)S/C1=N\N=C\c1ccc(O)cc1O (stereo not given)	ALR inh 85
Cc1ccc(Nc2cc(C)nn2-c2nc(C)cc(=O)[nH]2)cc1	AI-2 QS mod -160, ALR inh 92
COc1ccc(NS(=O)(=O)c2cccc(NC(=O)COc3ccc(OC)cc3)c2)cc1	AI-2 QS mod -83
O=C(O)Cc1ccc(NC(=O)c2ccc(NC(=O)C3CC3)cc2)cc1	none
COc1cc(-c2nc3ccc4ccccc4c3c3c2CCC3)cc(OC)c1O	none
Cc1cccn2c(=O)c3cc(C(=O)NCCc4ccccc4)c(=N)n(Cc4ccco4)c3nc12	none (no result: AI-2 QS mod)
CSc1nc(SCC(=O)NC(c2ccccc2)c2ccccc2)c2c3c(sc2n1)CN(C)CC3	ALR inh 93
O=C(CNC(=O)C(c1ccccc1)c1ccccc1)N/N=C\c1ccc(C(=O)O)cc1	none
COCCCNC(=S)N/N=C/c1ccc(O)cc1	ALR inh 99.5
CC1(CCc2ccccc2)NC(=S)N(c2ccc(Cl)cc2)N1 (stereo not given)	ALR inh 93.9
Cc1ccc2c(n1)sc1c(-c3ccccc3)c(C#N)c(N)nc12	none
COc1ccc(C(=O)Nc2cc3c4c(c2)C(C)C(=O)N4CCC3)cc1OC (stereo not given)	none
CCc1nc(CN(C)C(=O)C2CCC(=O)N(Cc3cccc(F)c3)C2)no1 (stereo not given)	none
Cc1ccc(CNc2ccc3nnc(-c4ccccc4)n3n2)cc1	none
CN1CCCNc2nc3ccccc3nc21	ALR inh 80
Cn1cccc1/C=N/n1c(-c2ccc(Cl)cc2Cl)n[nH]c1=S	ALR inh 97
O=C(O)CCc1ccc(-c2cccs2)n1NC(=O)c1ccc(Cl)cc1	ALR inh 98
Cc1oc(-c2ccc(Cl)cc2)nc1CSCC(=O)NC1CCN(Cc2ccccc2)CC1	ALR inh 98
Cc1ccoc1C(=O)Nc1cccc2ccccc12	none (no result: PREPL inh)
COc1cc(/C=N/NC(=O)C2C3CCCCC32C)cc(Br)c1O (stereo not given)	ALR inh 86.0
CC(=O)c1ccc(NC(=O)C2CCN(S(=O)(=O)c3ccc4c(c3)N(C(C)=O)CCO4)CC2)cc1	none
Cc1c(OCc2nn[nH]n2)ccc2c3c(c(=O)oc12)CCC(C)C3 (stereo not given)	ALR inh 98.5
COc1ccc(N2C(=O)CSC2c2ccccc2[N+](=O)[O-])cc1 (stereo not given)	ALR inh 99
C=CCn1c(C)cc(C2=NNC(=Nc3ccc(C)cc3)SC2)c1C	none
CCOC(=O)C1(CCc2ccccc2)CCN(Cc2cccc3nccnc23)CC1	CHT block -12
CCc1nc2ccc(C(=O)N3CCN(c4ccc(Cl)cc4)CC3)cc2nc1CC	none
Cc1ccc(S(=O)(=O)NNC(=O)NC23CC4CC(CC(C4)C2)C3)cc1	ALR inh 94
CCOc1ccccc1N1CCN(C/C=C/c2ccc(N(C)C)cc2)CC1	ALR inh 98.6
CCn1c(SCC(=O)OC)nnc1-c1c[nH]c2ccccc12	none
CCN(CC)c1ccc(/C=N/N2CCOCC2)cc1	ALR inh 99
CCOc1ccc(NCc2cccn2-c2nnc(N3CCC(C(=O)NCCCN4CC(C)CC(C)C4)CC3)s2)cc1 (stereo not given)	ALR inh 100
COc1ccc(CNn2c(-c3cccs3)nc3ccccc3c2=O)cc1OC	none
CNc1nnc(-c2ccc(N(C)C)cc2)s1	ALR inh 100 (no result: AI-2 QS mod)
O=C(NCC1CCCCC1)c1ccc(=O)[nH]c1	none
Cc1cc(C(F)(F)F)n2nc(-c3cnn(C)c3C(F)(F)F)c(Br)c2n1	none
CCOC(=O)C(Sc1nn(C)c(=S)s1)C(C)=O (stereo not given)	ALR inh 94
CCCc1c(O)nc(SCC(=O)O)[nH]c1=O	none
COCCn1c(C)cc(C2=NNC(=NC3CC3)SC2)c1C	ALR inh 97
COCCn1cnnc1SCC(=O)Nc1cc(C)on1	none (no result: CHT PAM, AI-2 QS mod, CHT block)
Cc1cc2oc(=O)cc(Cn3ccnc3)c2cc1Cl	none
O=C1C(=O)N(c2ccc(O)cc2)C(c2ccccc2[N+](=O)[O-])/C1=C(\O)c1ccccc1 (stereo not given)	ALR inh 85
O=C(NNC(=S)NC(=O)c1ccccc1)c1ccc(O)cc1	AI-2 QS mod inconclusive, ALR inh 98.8
COCCNC(=S)N/N=C(\C)c1ccc(O)cc1	ALR inh 98.9
Cc1nnc2sc(SCC(=O)Nc3nccs3)nn2c1=O	ALR inh 98.7
Cc1cccc(Nc2nc(N)c([N+](=O)[O-])c(NCCO)n2)c1	none
CCS(=O)(=O)NCC(c1ccco1)N1CCN(c2ccccc2)CC1 (stereo not given)	ALR inh 93
Cc1ccc(-c2nc(CS(=O)CC(=O)NC3CCCC(C)C3C)c(C)o2)cc1 (stereo not given)	ALR inh 99
CN1C(=O)CC(C(=O)O)SC1=Nc1cc(Cl)cc(Cl)c1 (stereo not given)	none
Cc1ccsc1CNCc1cc(Cl)ccc1O	none (no result: AI-2 QS mod)

Screening results from PubChem.
